Article PMC11006913
Changes are numbered by the printed parent chain.

Assays:
Assay in all cases: PBM; 200 nM protein, PBS
Conditions in all cases: dsDNA, one strand shown
SIX6 [1] = molecular target: T1, SIX6 (Homo sapiens, UniProt O95475 114-200, L167I)
T1 sequence: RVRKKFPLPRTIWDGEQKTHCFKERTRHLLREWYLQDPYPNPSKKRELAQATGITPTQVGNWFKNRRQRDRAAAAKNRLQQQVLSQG

SIX6 [2] = molecular target: T2, SIX6 (Homo sapiens, UniProt O95475 114-200, L143V)
T2 sequence: T1 sequence with L30V, I54L

SIX6 [3] = molecular target: T3, SIX6 (Homo sapiens, UniProt O95475 114-200, H141N)
T3 sequence: T1 sequence with H28N, I54L

SIX6 [4] = molecular target: T4, SIX6 (Homo sapiens, UniProt O95475 114-200, T165P)
T4 sequence: T1 sequence with T52P, I54L

SIX6 [5] = molecular target: T5, SIX6 (Homo sapiens, UniProt O95475 114-200, L167M)
T5 sequence: T1 sequence with I54M

SIX6 [6] = molecular target: T6, SIX6 (Homo sapiens, UniProt O95475 114-200, L143M)
T6 sequence: T1 sequence with L30M, I54L

SIX6 [7] = molecular target: T7, SIX6 (Homo sapiens, UniProt O95475 114-200, L143I)
T7 sequence: T1 sequence with L30I, I54L

HOXB6 = HOXB6 (Homo sapiens, UniProt P17509 132-218, K202E)
SIX6 [8] = molecular target: T8, SIX6 (Homo sapiens, UniProt O95475 114-200, T165G)
T8 sequence: T1 sequence with T52G, I54L

SIX6 [9] = molecular target: T9, SIX6 (Homo sapiens, UniProt O95475 114-200, T139Q)
T9 sequence: T1 sequence with T26Q, I54L

SIX6 [10] = molecular target: T10, SIX6 (Homo sapiens, UniProt O95475 114-200, T165A)
T10 sequence: T1 sequence with T52A, I54L

SIX6 [11] = molecular target: T11, SIX6 (Homo sapiens, UniProt O95475 114-200, L167V)
T11 sequence: T1 sequence with I54V

SIX6 [12] = molecular target: T12, SIX6 (Homo sapiens, UniProt O95475 114-200)
T12 sequence: T1 sequence with I54L

SIX6 [13] = molecular target: T13, SIX6 (Homo sapiens, UniProt O95475 114-200, T165I)
T13 sequence: T1 sequence with T52I, I54L

HOXA7 [14] = molecular target: HOXA7 (Homo sapiens, UniProt P31268 116-202)
HOXA7 [15] = molecular target: HOXA7 (Homo sapiens, UniProt P31268 116-202, W177C)
Sequence of HOXA7 (Homo sapiens, UniProt P31268 116-202, W177C) (P31268 116-202 W177C): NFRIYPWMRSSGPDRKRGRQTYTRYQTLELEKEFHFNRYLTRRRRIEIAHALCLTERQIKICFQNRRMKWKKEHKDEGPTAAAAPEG

Sequence of HOXB6 (P17509 132-218 K202E): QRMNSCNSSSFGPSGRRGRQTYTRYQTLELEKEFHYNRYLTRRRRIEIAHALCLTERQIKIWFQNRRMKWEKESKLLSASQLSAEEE
Sequence of HOXA7 (Homo sapiens, UniProt P31268 116-202) (P31268 116-202): as the sequence (P31268 116-202 W177C) above, with C62W counted along it

Sequence | binding signal (SIX6 [1]) | binding signal (SIX6 [2]) | binding signal (SIX6 [3]) | binding signal (SIX6 [4]) | binding signal (SIX6 [5]) | binding signal (SIX6 [6]) | binding signal (SIX6 [7]) | binding signal (HOXB6) | binding signal (SIX6 [8]) | binding signal (SIX6 [9]) | binding signal (SIX6 [10]) | binding signal (SIX6 [11]) | binding signal (SIX6 [12]) | binding signal (SIX6 [13]) | binding signal (HOXA7 [14]) | binding signal (HOXA7 [15])
CTCGGGCC | 9.05 upbm affinity estimate (log intensity, higher = more binding, comparable within an allelic series) | 8.95 upbm affinity estimate (log intensity, higher = more binding, comparable within an allelic series) | 9.05 upbm affinity estimate (log intensity, higher = more binding, comparable within an allelic series) | 9.01 upbm affinity estimate (log intensity, higher = more binding, comparable within an allelic series) | 8.95 upbm affinity estimate (log intensity, higher = more binding, comparable within an allelic series) | 9.01 upbm affinity estimate (log intensity, higher = more binding, comparable within an allelic series) | 9.02 upbm affinity estimate (log intensity, higher = more binding, comparable within an allelic series) | 8.97 upbm affinity estimate (log intensity, higher = more binding, comparable within an allelic series) | 9.14 upbm affinity estimate (log intensity, higher = more binding, comparable within an allelic series) | 9.13 upbm affinity estimate (log intensity, higher = more binding, comparable within an allelic series) | 9.09 upbm affinity estimate (log intensity, higher = more binding, comparable within an allelic series) | 9.03 upbm affinity estimate (log intensity, higher = more binding, comparable within an allelic series) | 9.02 upbm affinity estimate (log intensity, higher = more binding, comparable within an allelic series) | 9.02 upbm affinity estimate (log intensity, higher = more binding, comparable within an allelic series) |  | 
CAGGCCCG | 8.93 upbm affinity estimate (log intensity, higher = more binding, comparable within an allelic series) | 8.77 upbm affinity estimate (log intensity, higher = more binding, comparable within an allelic series) | 8.88 upbm affinity estimate (log intensity, higher = more binding, comparable within an allelic series) | 8.76 upbm affinity estimate (log intensity, higher = more binding, comparable within an allelic series) | 8.82 upbm affinity estimate (log intensity, higher = more binding, comparable within an allelic series) | 8.79 upbm affinity estimate (log intensity, higher = more binding, comparable within an allelic series) | 8.85 upbm affinity estimate (log intensity, higher = more binding, comparable within an allelic series) |  | 8.97 upbm affinity estimate (log intensity, higher = more binding, comparable within an allelic series) | 9.09 upbm affinity estimate (log intensity, higher = more binding, comparable within an allelic series) | 8.92 upbm affinity estimate (log intensity, higher = more binding, comparable within an allelic series) | 8.87 upbm affinity estimate (log intensity, higher = more binding, comparable within an allelic series) | 8.81 upbm affinity estimate (log intensity, higher = more binding, comparable within an allelic series) | 8.93 upbm affinity estimate (log intensity, higher = more binding, comparable within an allelic series) |  | 
CCCAGCCG | 9.06 upbm affinity estimate (log intensity, higher = more binding, comparable within an allelic series) | 8.82 upbm affinity estimate (log intensity, higher = more binding, comparable within an allelic series) | 9.12 upbm affinity estimate (log intensity, higher = more binding, comparable within an allelic series) | 8.84 upbm affinity estimate (log intensity, higher = more binding, comparable within an allelic series) | 9.01 upbm affinity estimate (log intensity, higher = more binding, comparable within an allelic series) | 8.87 upbm affinity estimate (log intensity, higher = more binding, comparable within an allelic series) | 8.92 upbm affinity estimate (log intensity, higher = more binding, comparable within an allelic series) |  | 9.07 upbm affinity estimate (log intensity, higher = more binding, comparable within an allelic series) | 9.24 upbm affinity estimate (log intensity, higher = more binding, comparable within an allelic series) | 9.06 upbm affinity estimate (log intensity, higher = more binding, comparable within an allelic series) | 8.98 upbm affinity estimate (log intensity, higher = more binding, comparable within an allelic series) | 9.03 upbm affinity estimate (log intensity, higher = more binding, comparable within an allelic series) | 9.05 upbm affinity estimate (log intensity, higher = more binding, comparable within an allelic series) | 8.28 upbm affinity estimate (log intensity, higher = more binding, comparable within an allelic series) | 8.32 upbm affinity estimate (log intensity, higher = more binding, comparable within an allelic series)
